Consider 37 compounds from PubChem BioAssay (NCI).

About 83,000 compounds went through this panel and 20% of them were active in at least one assay; those are over-represented in the sample as a whole.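 48-hour exposure, single concentration, 96-well plates; percent growth endpoint where 0 means no net growth. Active: below 10.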 A number with no mark means an inactive call. The source made the active and inactive calls.

The first assay deals with SNB-19 CNS. As to the kind of experiment: NCI-60 one-dose screen, 48 h (100 = growth as untreated, 0 = no growth, -100 = all killed). Conditions: 10 µM unless noted.
As for `COc1cc(Cl)cc(-c2nn(-c3cccc(NC(=O)c4cc(C(F)(F)F)cc(C(F)(F)F)c4)c3)cc2-c2ccncc2)c1`, the growth is 86.4%.
As to `c1cc[n+](Cc2ccnc3ccccc23)cc1`, the growth is 103%.
As for `CCCCOP(=O)(OCCCC)C(C(=O)OCC)C(CC(=O)OCC)C(=O)OCC` (stereo unspecified), the growth was 100%.
Still for that read-out and setting: the figure for `CCCCCc1c(C)[nH]c(/C=C2\N=C(c3ccc[nH]3)C=C2Oc2ccccc2)c1C` is -95.2% [100 µM] (active); for `c1ccc(-c2n(Cc3ccc4ccccc4c3)cc[n+]2Cc2ccc3ccccc3c2)cc1` it is -32.4% (active).
Still for that read-out and setting: the figure for `CC[C@@H](c1ccc(O)c(O)c1)[C@@H](CC)c1ccc(O)c(O)c1` is 97.7%; for `COc1ccc(-c2cnc(SCC(=O)Nc3ccc(-c4nc5ccccc5s4)cc3)n2-c2ccc(OC)cc2)cc1` it is 98.8%.
On the same count and under the same terms, the figure for `O=C(Nc1ccccc1S)c1ccccc1` is 100%.
Regarding `Cc1sc2nc(NCc3ccccc3)[nH]c(=O)c2c1C`, the growth is 69%.
The same measure, in the same setting: the figure for `O=C1CSC(c2ccccc2Cl)N1c1nnc(Cn2nnc3ccccc32)o1` (stereo unspecified) is 83.3%; for `O=C(Nc1nc(-c2ccc(Cl)cc2)cs1)c1cc(-c2ccc(Br)cc2)nc2ccc(Cl)cc12` it is 56%; for `NS(=O)(=O)c1ccc(-n2ncc3c(SCc4ccccc4)ncnc32)cc1` it is 93.9%.
Turning to `C[C@]12CC[C@H](O)CC1=CC[C@@H]1[C@@H]2CC[C@]2(C)C(c3cccnc3)=CC[C@@H]12`, the growth is 72.7%.
The same measure, in the same setting: the value for `Nc1nc2c(c(=O)[nH]1)C1(C(=O)Nc3ccccc31)c1c(nc(N)[nH]c1=O)N2` was 104%; that for `CCN(CC)c1ccc(/C=C/C(=O)c2cccc(NS(C)(=O)=O)c2)cc1` was 74.6%; that for `COc1cc(-c2nnc(-c3nc(-c4cc(OC)c(OC)c(OC)c4)n4ccccc34)o2)ccc1N` was 77.7%.
Turning to `CCSc1nc(Nc2ccc(S(=O)(=O)Nc3ccon3)cc2)c(C#N)c(-c2cccc(Br)c2)n1`, the growth is 100%.
With `Cc1ccc(C2=NNC(c3sc(Cl)nc3Cl)C2)cc1` (stereo unspecified), the growth is 92%.
The same measure, in the same setting: the figure for `CCOC(=O)C(Br)=P(c1ccccc1)(c1ccccc1)c1ccccc1` is 114%.
Same read-out and setting: the figure for `Cc1[nH]ccc2cc3nc4ccccc4c3cc12` is 44.9%; for `COc1ccc(-c2cc(-c3nnc(SCC(=O)Nc4ccc(C(C)=O)cc4)n3-c3ccccc3)c3ccccc3n2)cc1OC` it is 113%.
The same measure, in the same setting: the value for `CC(=O)N1N=C(c2ccc(Nc3nc(NCCO)nc(NCCO)n3)cc2)CC1c1ccc(Cl)cc1` (stereo unspecified) was 86.3%; that for `COc1ccccc1NC(=O)c1sc2nc3c(cc2c1N)C(=O)CCC3` was 64.6%.
As for `CC1(C)CC2(C)CC(=O)C1C(C(=O)O)C2C(=O)O` (stereo unspecified), the growth was 113%.
Same read-out and setting: the figure for `C(=C1c2ccccc2-c2ccccc21)c1ccncc1` is 45.1%.
The same measure, in the same setting: the value for `COc1cccc(N2CCN(c3cccc(C)n3)CC2)c1` was 113%; that for `Nc1ccc(Oc2c(F)c(F)c(Oc3ccc(N)cc3)c(F)c2F)cc1` was 94.8%; that for `CN(C)CCC(=O)Nc1ccc(-n2cc(-c3cccc(NC(=S)Nc4cccc(-c5cn(-c6ccc(NC(=O)CCN(C)C)cc6)nn5)c4)c3)nn2)cc1` was 106%.
Consider `O=C1c2cc3c(cc2-c2c1c1ccc(Cl)cc1c(=O)n2CCCNCCO)OCO3`, for which the growth was -62.8% (active).
Regarding `O=C(CSc1nnc(-c2cc(-c3ccccc3)nc3ccccc23)o1)c1ccc(Br)cc1`, the growth was 93.2%.
On the same count and under the same terms, the value for `CCc1ccc(-c2nc(SCC(=O)NC3CCCCC3)n[nH]2)cc1` was 98.7%.

The subject of the next assay is U251 CNS. The description is as above. As to conditions: 10 µM unless noted.
As to `COc1cc(Cl)cc(-c2nn(-c3cccc(NC(=O)c4cc(C(F)(F)F)cc(C(F)(F)F)c4)c3)cc2-c2ccncc2)c1`, the growth is 60.7%.
Take `O=C(Oc1ccccc1)C(Br)C(Br)c1ccccc1` (stereo unspecified): the growth was 75.7%.
The same measure, in the same setting: the value for `CCCCCc1c(C)[nH]c(/C=C2\N=C(c3ccc[nH]3)C=C2Oc2ccccc2)c1C` was -99.6% [100 µM] (active).
On the same count and under the same terms, the value for `c1ccc(-c2n(Cc3ccc4ccccc4c3)cc[n+]2Cc2ccc3ccccc3c2)cc1` was -93.5% (active); that for `CC[C@@H](c1ccc(O)c(O)c1)[C@@H](CC)c1ccc(O)c(O)c1` was 89.9%; that for `COc1ccc(-c2cnc(SCC(=O)Nc3ccc(-c4nc5ccccc5s4)cc3)n2-c2ccc(OC)cc2)cc1` was 109%.
Still for that read-out and setting: the value for `Cc1sc2nc(NCc3ccccc3)[nH]c(=O)c2c1C` was 30.8%; that for `CCCCCCCCCCNCCSS(=O)(=O)O` was 15%; that for `O=C1CSC(c2ccccc2Cl)N1c1nnc(Cn2nnc3ccccc32)o1` (stereo unspecified) was 77.6%.
Turning to `NS(=O)(=O)c1ccc(-n2ncc3c(SCc4ccccc4)ncnc32)cc1`, the growth was 98.3%.
Same read-out and setting: the figure for `C[C@]12CC[C@H](O)CC1=CC[C@@H]1[C@@H]2CC[C@]2(C)C(c3cccnc3)=CC[C@@H]12` is 67%; for `Nc1nc2c(c(=O)[nH]1)C1(C(=O)Nc3ccccc31)c1c(nc(N)[nH]c1=O)N2` it is 107%; for `CCN(CC)c1ccc(/C=C/C(=O)c2cccc(NS(C)(=O)=O)c2)cc1` it is 41.6%.
With `COc1cc(-c2nnc(-c3nc(-c4cc(OC)c(OC)c(OC)c4)n4ccccc34)o2)ccc1N`, the growth was 64.2%.
On to `COc1cc(/C=C\C(C)=N\Nc2ccccc2)ccc1O`, for which the growth was 90.5%.
With `CC(=O)Nc1c(Cl)cc2c(c1Cl)Cc1cc([N+](=O)[O-])ccc1-2`, the growth is 89%.
Same read-out and setting: the figure for `CCOC(=O)C(Br)=P(c1ccccc1)(c1ccccc1)c1ccccc1` is 87.7%.
Take `Cc1[nH]ccc2cc3nc4ccccc4c3cc12`: the growth is 26.4%.
The same measure, in the same setting: the figure for `COc1ccc(-c2cc(-c3nnc(SCC(=O)Nc4ccc(C(C)=O)cc4)n3-c3ccccc3)c3ccccc3n2)cc1OC` is 101%.
The same measure, in the same setting: the value for `CC(=O)N1N=C(c2ccc(Nc3nc(NCCO)nc(NCCO)n3)cc2)CC1c1ccc(Cl)cc1` (stereo unspecified) was 94.3%.
Same read-out and setting: the value for `CC1(C)CC2(C)CC(=O)C1C(C(=O)O)C2C(=O)O` (stereo unspecified) was 101%; that for `C(=C1c2ccccc2-c2ccccc21)c1ccncc1` was 27.8%.
Take `COc1cccc(N2CCN(c3cccc(C)n3)CC2)c1`: the growth was 97.7%.
The same measure, in the same setting: the value for `Cc1ccc(NC(=O)c2sc3nc4c(cc3c2N)C(=O)CCC4)cc1` was 86.6%; that for `Nc1ccc(Oc2c(F)c(F)c(Oc3ccc(N)cc3)c(F)c2F)cc1` was 83.3%; that for `CN(C)CCC(=O)Nc1ccc(-n2cc(-c3cccc(NC(=S)Nc4cccc(-c5cn(-c6ccc(NC(=O)CCN(C)C)cc6)nn5)c4)c3)nn2)cc1` was 70.9%.
Still for that read-out and setting: the figure for `O=C1c2cc3c(cc2-c2c1c1ccc(Cl)cc1c(=O)n2CCCNCCO)OCO3` is -94.6% (active); for `O=C(CSc1nnc(-c2cc(-c3ccccc3)nc3ccccc23)o1)c1ccc(Br)cc1` it is 98.2%; for `CCc1ccc(-c2nc(SCC(=O)NC3CCCCC3)n[nH]2)cc1` it is 89.3%.
`COc1ccc(C(=O)/C=C/c2ccc(C)cc2)cc1OC`: the growth is 27.7%.
